PubChem BioAssay (NCI)
Compounds without any hit were thinned out: in the full panel of roughly 79,000, 15% have a hit. Values without a mark were called inactive. Calls of active or inactive are those of the source. Cut-off read from the data, not from the text of the source: active = growth inhibition above about 70%; inactive = the rest.

What was measured:
[1] = NCI Yeast Anticancer Drug Screen. Data for the rad50 strain (AID 155);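 note: 0% = growth of vehicle-only cultures of the same strain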; conditions: S. cerevisiae rad50 strain growth inhibition; at 50.0 µM; hits give high values
In short: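 Inhibition values express reduced yeast growth in compound-treated cultures relative to vehicle-treated controls.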

[2] = NCI Yeast Anticancer Drug Screen. Data for the mec2-1 strain (AID 157); conditions: S. cerevisiae mec2-1 strain, at 50.0 µM, hits give high values
In short: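 Yeast mec2-1 mutant treated with compound. Readout: growth inhibition vs vehicle controls.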

[3] = NCI Yeast Anticancer Drug Screen. Data for the sgs1 mgt1 strain (AID 161);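 note: 0% = growth of cultures given vehicle only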; conditions: S. cerevisiae sgs1 mgt1 strain, at 50.0 µM, hits give high values
In short: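 Genetically altered yeast, compound exposure, growth inhibition relative to vehicle.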

[4] = NCI Yeast Anticancer Drug Screen. Data for the cln2 rad14 strain (AID 165);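 note: 0% = growth equal to vehicle treated cultures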; conditions: S. cerevisiae cln2 rad14 strain, at 50.0 µM, hits give high values
In short: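 cln2 rad14 yeast strain; compound exposure; growth inhibition read vs vehicle controls.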

[5] = NCI Yeast Anticancer Drug Screen. Data for the bub3 strain (AID 167); conditions: S. cerevisiae bub3 mutant strain, at 50.0 µM, hits give high values
In short: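 Steps: expose the mutant yeast strain to compound; grow alongside vehicle-treated cultures; measure growth; express inhibition against the vehicle cultures.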

[6] = NCI Yeast Anticancer Drug Screen. Data for the mlh1 rad18 strain (AID 175); conditions: S. cerevisiae mlh1 rad18 strain growth inhibition; at 50.0 µM; hits give high values
In short: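 Yeast w/ defined DNA-repair lesions; compound exposure; growth vs vehicle controls → % inhibition.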

Row | Compound | growth inhibition [1] | growth inhibition [2] | growth inhibition [3] | growth inhibition [4] | growth inhibition [5] | growth inhibition [6]
1 | Cc1nc(N)nc(C)c1N=Nc1cccc(Cl)c1 | 2.05% | 11.6% | 9.35% | -32.8% | 21.6% | 3.85%
2 | O=C(NC(=S)Nc1ccc(S(=O)(=O)c2ccc(NC(=S)NC(=O)c3ccccc3)cc2)cc1)c1ccccc1 | -28.5% | -32.6% | -7.8% | 8.75% | -32.1% | -12.6%
3 | CCOC(C)C=O (configuration not stated) | -3.85% | 19.1% | -21.4% | -36% | -7.6% | -25.9%
4 | NC(Cc1ccc(O)cc1)C(=O)NCCS(=O)(=O)O (configuration not stated) | 1.5% | 9.85% | 26.7% | 11.2% | 18.6% | 0.65%
5 | O=C(Nc1c(Cl)cccc1Cl)OCc1ccco1 | 7.5% | -10.6% | 24.1% | 3.15% | 23.4% | 19.6%
6 | CC1=COC(=O)[C@@H]2[C@@H](C)CC[C@@H]12 | 1.1% | -3.65% | -9.6% | 10.3% | 6.05% | -4.2%
7 | O=C(c1ccccc1)c1ccc2cccc3c2c1CC3 | 40.2% | 14.6% | 32.1% | 20.8% | 51.6% | 34.4%
8 | Cc1ccc(S(=O)(=O)N/N=c2/sc3ccccc3n2C)cc1 | -35% | -19.1% | -33.5% | -7.85% | -8.2% | -22.3%
9 | Nc1ccc2c(c1)Cc1cc(O)ccc1-2 | 19.1% | -8.75% | 1.45% | 6.3% | 9.9% | 4.35%
10 | CC(=O)C(=CC=C(c1ccc(N(C)C)cc1)c1ccc(N(C)C)cc1)C(C)=O | -45.3% | -8.55% | 9.5% | -14.8% | 12.7% | -13.6%
11 | O=[N+]([O-])c1ccc(C2NC(c3ccccc3)c3c(ccc4ccccc34)O2)cc1 (configuration not stated) | 41% | 2.75% | 23.8% | -1.35% | -0.25% | 4.3%
12 | CCCCCCCCCC[n+]1cccc(C(N)=O)c1 | 3.7% | -17.2% | 13.8% | 3.75% | -1.05% | 28.9%
13 | O[C@H]1[C@H]2c3cc4c(cc3CN3CCC(C[C@@H]1O)[C@H]23)OCO4 (some centres not stated) | 3.05% | -6.5% | 9.65% | 20.3% | 3.4% | 9.3%
14 | OCC(O)C1OC2CC1Nc1ccccc1N2 (configuration not stated) | -30.6% | -21.3% | 9.6% | 17.3% | -15.1% | -12.7%
15 | COc1ccccc1/C=N/NC(=O)CCCCCCCCC(=O)N/N=C/c1ccccc1OC | 0.95% | -4% | -4.4% | -11.2% | -5.5% | 14.5%
16 | Cc1c2ccccc2cc2c1ccc1c(Br)cccc12 | 10.1% | -3.45% | 21.3% | 25.8% | 12.1% | 5.8%
17 | Nc1ccn(CCC(COCc2ccccc2)COCc2ccccc2)c(=O)n1 | 35.8% | -13.4% | 0.75% | -5.6% | -5.45% | 5.75%
18 | CCCCCCCC/C=C\CCCCCCCC(=O)N1CCN(C(=O)CCCCCCC/C=C/CCCCCCCC)C1 | 20.4% | -13.3% | 4.05% | 16.4% | 0.15% | -8.35%
19 | CC(C)NC(=O)c1ccc(CBr)cc1 | 0.8% | 9.05% | -10.1% | 9.8% | 10.4% | 14.3%
20 | Cc1ccc(Cl)c(NC(=O)c2ccccc2Cl)c1 | 6.2% | 8.2% | 18.8% | -8% | 12.4% | 30.9%
21 | COC(=O)CCC(=O)C(CC(=O)OC)C(=O)CCC(=O)NCCc1ccccc1 (configuration not stated) | -30.1% | -21.9% | -41.5% | 2.4% | -24.2% | -31.4%

Row | Compound | growth inhibition [1] | growth inhibition [2] | growth inhibition [3] | growth inhibition [4] | growth inhibition [5] | growth inhibition [6]
22 | CC(C)(C)N1CC(C(O)c2ccccc2)C1c1ccccc1 (configuration not stated) | -8.05% | 0.25% | -17.2% | -13.6% | -11.4% | -2.5%
23 | CCOc1ccc(C(C)c2cc3c(cc2OC)OCO3)cc1 (configuration not stated) | 20.7% | 2.3% | 20.8% | -1.55% | 27.5% | 11.8%
24 | CC(=O)OC1/C=C(\C)C(OC(C)=O)C/C=C(/C)CCC2C(/C=C/C1=O)C2(C)C (configuration not stated) | 78.9% (active) | 74.4% (active) | 78.1% (active) | 64.1% | 71.2% (active) | 74% (active)
25 | CCO[C@H]1c2cc3c(cc2[C@@H](c2cc(OC)c(OC)c(OC)c2)[C@H]2C(=O)OC[C@@H]21)OCO3 | 11.4% | 6.25% | 26.9% | 28.7% | 12.7% | 24.9%
26 | N#C/C(=C\c1cccc(N)c1)c1ccccc1 | 45.4% | 57.9% | 73.7% (active) | 30.1% | 88% (active) | 80% (active)
27 | C[C@@H](O)[C@H](NSc1ccccc1[N+](=O)[O-])C(=O)NCCc1nc(-c2nc(C(=O)NCCCBr)cs2)cs1 | -0.8% | 2.35% | -2.1% | -21.5% | 1.55% | 13%
28 | N#CCCC(CCC#N)(CCC(CCC#N)(CCC#N)[N+](=O)[O-])[N+](=O)[O-] | -4.05% | 11% | 10.8% | -11.6% | 8.8% | 6.3%
29 | CC1=CC(C)(C)NC(=S)N1c1ccc(O)cc1 | 0% | -14.8% | 11.3% | -24.8% | 6.8% | 15.8%
30 | COc1ccc(-c2ccc(Cc3ccc(-c4ccc(OC)cc4)o3)o2)cc1 | 4.35% | -0.35% | 6.7% | -72.7% | -6.4% | 1%
31 | CCOC(=O)C(O)(NC(=O)c1ccc(F)cc1)C(F)(F)F (configuration not stated) | 12.2% | 1.85% | -9.9% | 17.1% | -10.2% | -23.9%
32 | N=c1c2ccccc2c2ccccc2n1O | 2.15% | -5.05% | -19.1% | -11.4% | -5.75% | -19.4%
33 | CN(CC#N)[C@H]1CCC[C@]1(O)C#C[Si](C)(C)c1ccccc1 | 9.15% | -19.8% | 19.1% | 30.9% | 9.05% | 1.55%
34 | CN1C(C(=O)Nc2ccccn2)=C(O)c2ccccc2S1(=O)=O | 5% | 15.5% | 5.1% | 0.9% | -1.75% | 8.25%
35 | Oc1c(/N=N/C(=S)NCCCN2CCN(CCCNC(=S)/N=N/c3[nH]c4ccccc4c3O)CC2)[nH]c2ccccc12 | 22.8% | 6.45% | 20.6% | -2.7% | -17.8% | 14.9%
36 | CCOC(=O)C(Cc1cc(C)c(O)c(I)c1)NC(C)=O (configuration not stated) | -18.4% | -1.1% | -11.2% | 4.2% | 5.85% | -5.85%
37 | CC(C)C1CCC(=O)CC1 | 9.9% | 0.35% | -1% | -12.2% | 0.75% | -4.9%
38 | CC(=O)c1cc([N+](=O)[O-])c[nH]1 | 9.05% | 1.45% | 1.1% | -19.1% | 9.25% | 0.5%
39 | CCC(C)(O)c1cn(-c2cccc(S(=O)(=O)O)c2)nn1 (configuration not stated) | -9.3% | -10.2% | -8.05% | 5.95% | -8.65% | -8.35%
40 | COC(=O)C(=O)C1CCc2c(ccc3c2CCCC3)C1 (configuration not stated) | 0.8% | 17.4% | 22.9% | -8.8% | 8.2% | 10.2%
41 | CCOc1ccc(Cc2ccccc2)cc1 | -8.95% | -23.9% | -7% | 1.5% | -8.25% | -5.35%
42 | O=C(O)c1sccc1-c1cccc2ccccc12 | 0.5% | 18.6% | 10.9% | -13.3% | -15.6% | -11.8%
